Source: the supplement of paper PMC7184167
Counter-ions that a name gives are not always drawn.

system: replication-induced senescent mouse newborn dermal fibroblasts (NBF); test: relative cell viability of senescent cells (fraction); higher = less killing of senescent cells; settings: 1 µM; 3 days
Method: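 Replication-induced senescent newborn mouse skin fibroblasts (NBFs) in 24-well plates were treated with a Selleck FDA-approved drug library at 1 µM for 3 days.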

| SMILES | relative cell viability |
| --- | --- |
| NC(=O)N1c2ccccc2CC(=O)c2ccccc21 [Oxcarbazepine] | 0.905 |
| Cc1[nH]c2ccccc2c1CCNCc1ccc(/C=C/C(=O)NO)cc1 [Panobinostat (LBH589)] | 1.08 |
| CC1(C)CCC(c2ccc(Cl)cc2)=C(CN2CCN(c3ccc(C(=O)NS(=O)(=O)c4ccc(N[C@H](CCN5CCOCC5)CSc5ccccc5)c(S(=O)(=O)C(F)(F)F)c4)cc3)CC2)C1 [Navitoclax (ABT-263)] | 1.04 |
| O=C(C1CCCCC1)N1CC(=O)N2CCc3ccccc3C2C1 (stereo not given) [Praziquantel] | 1.07 |
| Clc1ccc(C(Cn2ccnc2)OCc2c(Cl)cccc2Cl)c(Cl)c1 (stereo not given) [Isoconazole nitrate] | 0.937 |
| CC(=O)O[C@H]1C(=O)[C@@]2(C)[C@H]([C@H](OC(=O)c3ccccc3)[C@]3(O)C[C@H](OC(=O)[C@H](O)[C@@H](NC(=O)c4ccccc4)c4ccccc4)C(C)=C1C3(C)C)[C@]1(OC(C)=O)CO[C@@H]1C[C@@H]2O [Paclitaxel] | 0.398 |
| Nc1cccc2c1C(=O)N(C1CCC(=O)NC1=O)C2=O (stereo not given) [Pomalidomide] | 1.19 |
| CCN(CC)CC#CCOC(=O)C(O)(c1ccccc1)C1CCCCC1 (stereo not given) [Oxybutynin] | 0.938 |
| Oc1ccc(OCc2ccccc2)cc1 [Monobenzone] | 0.981 |
| COc1cc2c(Oc3ccc4[nH]c(C)cc4c3F)ncnc2cc1OCCCN1CCCC1 [Cediranib (AZD2171)] | 0.269 |
| Cn1ccnc1S [Methimazole] | 0.994 |
| O=C1CCC(N2C(=O)c3ccccc3C2=O)C(=O)N1 (stereo not given) [Thalidomide] | 0.296 |
| Cc1cn[nH]c1 [Fomepizole] | 1.07 |
| NC(=O)c1ccc(I)c([N+](=O)[O-])c1 [Iniparib (BSI-201)] | 0.209 |
| COC(=O)C1=C(C)NC(C)=C(C(=O)OC)C1c1ccccc1[N+](=O)[O-] [Nifedipine] | 1.01 |
| CCn1cc(C(=O)O)c(=O)c2cc(F)c(N3CCN(C)CC3)cc21 [Pefloxacin Mesylate] | 0.993 |
| Cc1nc(C(=O)NCC(=O)O)c(O)c2ccc(Oc3ccccc3)cc12 [Roxadustat (FG-4592)] | 1.03 |
| OCCN(CCO)c1nc(N2CCCCC2)c2nc(N(CCO)CCO)nc(N3CCCCC3)c2n1 [Dipyridamole] | 1 |
| Clc1cccc(Cl)c1NC1=NCCN1 [Clonidine HCl] | 1.04 |
| COCC[n+]1c2c(n(Cc3cnccn3)c1C)C(=O)c1ccccc1C2=O [YM155 (Sepantronium Bromide)] | 0.187 |

| SMILES | relative cell viability |
| --- | --- |
| CO[C@H]1/C=C/O[C@@]2(C)Oc3c(C)c(O)c4c(O)c(c(/C=N/N5CCN(C6CCCC6)CC5)c(O)c4c3C2=O)NC(=O)/C(C)=C\C=C\[C@H](C)[C@H](O)[C@@H](C)[C@@H](O)[C@@H](C)[C@H](OC(C)=O)[C@@H]1C [Rifapentine] | 0.659 |
| CCC(C)(C)c1ccc(CC(C)CN2C[C@@H](C)O[C@@H](C)C2)cc1 (stereo not given in full) [Amorolfine HCl] | 1.09 |
| COc1cc2nc(N3CCN(C(=O)c4ccco4)CC3)nc(N)c2cc1OC [Prazosin HCl] | 0.927 |
| O=C(O)c1ccc(-n2nc(-c3ccccc3O)nc2-c2ccccc2O)cc1 [Deferasirox] | 1.07 |
| CN(Cc1cnc2nc(N)nc(N)c2n1)c1ccc(C(=O)N[C@@H](CCC(=O)O)C(=O)O)cc1 [Methotrexate] | 0.692 |
| CN(C)C/C=C/C(=O)Nc1cc2c(Nc3ccc(F)c(Cl)c3)ncnc2cc1O[C@H]1CCOC1 [Afatinib (BIBW2992)] | 0.539 |
| COc1cc(C(=O)NS(=O)(=O)c2ccccc2C)ccc1Cc1cn(C)c2ccc(NC(=O)OC3CCCC3)cc12 [Zafirlukast] | 0.957 |
| Cc1ccc(C(=O)Nc2ccc(CN3CCN(C)CC3)c(C(F)(F)F)c2)cc1C#Cc1cnc2cccnn12 | 0.964 |
| CN(CCOc1ccc(NS(C)(=O)=O)cc1)CCc1ccc(NS(C)(=O)=O)cc1 [Dofetilide] | 1.02 |
| Clc1ccc(CCC(Cn2ccnc2)Sc2c(Cl)cccc2Cl)cc1 (stereo not given) [Butoconazole nitrate] | 1.14 |
| COC(=O)N[C@H](C(=O)N[C@@H](Cc1ccccc1)[C@@H](O)CN(Cc1ccc(-c2ccccn2)cc1)NC(=O)[C@@H](NC(=O)OC)C(C)(C)C)C(C)(C)C [Atazanavir Sulfate] | 0.988 |
| Cc1ccc(C)c(OCCCC(C)(C)C(=O)O)c1 [Gemfibrozil] | 1.02 |
| CN(C)CC/C=C1/c2ccccc2Sc2ccc(Cl)cc21 [Chlorprothixene] | 1.1 |
| Nc1cccc2c1CN(C1CCC(=O)NC1=O)C2=O (stereo not given) [Lenalidomide (CC-5013)] | 1.04 |
| NC(=O)N1c2ccccc2C=Cc2ccccc21 [Carbamazepine] | 0.859 |
| CO[C@H]1/C=C/O[C@@]2(C)Oc3c(C)c(O)c4c(O)c(c(/C=N/N5CCN(C)CC5)c(O)c4c3C2=O)NC(=O)/C(C)=C\C=C\[C@H](C)[C@H](O)[C@@H](C)[C@@H](O)[C@@H](C)[C@H](OC(C)=O)[C@@H]1C [Rifampin] | 1.11 |
| Nc1ccn([C@@H]2O[C@H](CO)[C@@H](O)C2(F)F)c(=O)n1 [Gemcitabine] | 0.11 |
| Nc1nc(=O)[nH]cc1F [Flucytosine] | 0.996 |
| COC(=O)C1=C(C)NC(C)=C(C(=O)OCC(C)C)C1c1ccccc1[N+](=O)[O-] (stereo not given) [Nisoldipine] | 1.12 |
| COc1ccc(Cl)cc1C(=O)NCCc1ccc(S(=O)(=O)NC(=O)NC2CCCCC2)cc1 [Glyburide (Glibenclamide)] | 1.02 |
